The full data set covers some 7,900 targets. This sample favours those with a hit. About 0.6% of all pairs of compound and target were hits. Unmarked numbers belong to inactive results.
Key:
Test in all cases: log2 fold change, soluble protein after heating vs DMSO (PISA); higher = thermal stabilisation; K562 cells, 10 uM, 30 min; active = over 0.2 and 3.5 SD of the protein, either way, in both replicates (recomputed)
[1] = compound: C#Cc1cccc(Nc2ncnc3cc(OCCOC)c(OCCOC)cc23)c1 [erlotinib]
Method in brief: (§1)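 K562 cells at 2×10^6 cells/mL were treated for 30 min with 10 μM compound, and aliquots were heated for 3 min over 48°C-58°C before pooling. Extraction used PBS with 0.5% NP-40 at 4°C, and soluble protein was the supernatant after 21,000xg for 90 min, measured by TMTpro 16plex LC-MS/MS with channel sums equalised. Thermal stability values, relative to control samples and from duplicates, are log2 fold changes.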

[2] = compound: C/C(=N\NC(=O)C1=CC(=CC=C1)S(=O)(=O)N2CCOCC2)/C3=C(C=CC(=C3)Cl)O
Method in brief: as §1

[3] = compound: C1=CC(=C(C=C1Cl)C2=NC3=NC=CN=C3C(=N2)NC4=CC=NC=C4)F
Method in brief: as §1

[4] = compound: C1=CC(=CC=C1C2=NC3=C(N2)C=C(C=C3)C(=O)N)OC4=CC=C(C=C4)Cl
Method in brief: as §1

[5] = compound: C1=CC2=C(C=CC(=C2)/C=C\3/C(=O)NC(=NCC4=CC=CS4)S3)N=C1
Method in brief: as §1

[6] = compound: C1=CC2=NC=CN=C2C=C1/C=C/3\C(=O)NC(=O)S3
Method in brief: as §1

[7] = compound: C1=CC=C(C=C1)C2=NC(=C(N2)C3=CC=NC=C3)C4=CC(=C(C=C4)Cl)O
Method in brief: as §1

[8] = compound: C1=CC=C2C(=C1)C3=NNC4=CC=CC(=C43)C2=O
Method in brief: as §1

[9] = compound: C1CCN(C1)C(=O)NC2=CC=CC(=C2)NC3=NC=C(C(=N3)NCCC4=CN=CN4)Br
Method in brief: as §1

[10] = compound: C1CN(CCC1(CC2=CC=C(C=C2)Cl)N)C3=NC=NC4=C3C=CN4
Method in brief: as §1

[11] = compound: C1COCCN1CCN2C3=CC=CC=C3N=C2NC(=O)C4=CC(=CC=C4)[N+](=O)[O-] [IRAK-1-4 Inhibitor I]
Method in brief: as §1

[12] = compound: C=CC(=O)N1CCC[C@@H](n2nc(-c3ccc(Oc4ccccc4)cc3)c3c(N)ncnc32)C1 [ibrutinib]
Method in brief: as §1

[13] = compound: CC(=O)c1cnc2ccc(-c3cc(Cl)c(O)c(Cl)c3)nc2c1N[C@H]1CC[C@H](CN(C)C)CC1
Method in brief: as §1

[14] = compound: CC(C)(C)Cn1c(N)nc2ccc(-c3[nH]c(C(C)(C)C)nc3-c3ccc(F)cc3)nc21 [ralimetinib]
Method in brief: as §1

[15] = compound: CC(C)(O)CC(=O)NCCn1ccc2ncnc(Nc3ccc(Oc4cccc(C(F)(F)F)c4)c(Cl)c3)c21
Method in brief: as §1

[16] = compound: CC(C)C1=C2N=C(C=C(N2N=C1)NCC3=CC=CC=C3)NCCCCCCN
Method in brief: as §1

[17] = compound: CC(C)C[C@@H](C=O)NC(=O)[C@H](CC(C)C)NC(=O)[C@H](CC(C)C)NC(=O)OCc1ccccc1
Method in brief: as §1

[18] = compound: CC(C)N(C[C@H]1O[C@@H](n2cnc3c(N)ncnc32)[C@H](O)[C@@H]1O)[C@H]1C[C@@H](CCc2nc3cc(C(C)(C)C)ccc3[nH]2)C1 [pinometostat]
Method in brief: as §1

[19] = compound: CC1=C(C(CC(=O)N1)C2=CC=C(C=C2)C(F)(F)F)C(=O)NC3=C(C=C4C(=C3)C=NN4)F
Method in brief: as §1

[20] = compound: CC1=C(C2=C(C=C1)C(=O)C3=CC=CC=C3N2CCCN)C
Method in brief: as §1

Sequence of UniProt Q8NCF5 (Q8NCF5 whole entry, looked up): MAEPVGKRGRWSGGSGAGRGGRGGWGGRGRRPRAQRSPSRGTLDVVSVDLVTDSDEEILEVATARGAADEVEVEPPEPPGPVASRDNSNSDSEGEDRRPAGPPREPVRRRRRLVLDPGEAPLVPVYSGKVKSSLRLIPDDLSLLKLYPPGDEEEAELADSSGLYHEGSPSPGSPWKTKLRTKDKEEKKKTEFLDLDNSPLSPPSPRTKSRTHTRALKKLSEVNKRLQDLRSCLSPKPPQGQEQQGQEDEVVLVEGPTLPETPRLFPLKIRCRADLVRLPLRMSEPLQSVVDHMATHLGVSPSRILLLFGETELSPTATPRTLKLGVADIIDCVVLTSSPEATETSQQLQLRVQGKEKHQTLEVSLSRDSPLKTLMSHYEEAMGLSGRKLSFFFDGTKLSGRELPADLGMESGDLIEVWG
Sequence of UniProt P46087 (P46087 whole entry, looked up): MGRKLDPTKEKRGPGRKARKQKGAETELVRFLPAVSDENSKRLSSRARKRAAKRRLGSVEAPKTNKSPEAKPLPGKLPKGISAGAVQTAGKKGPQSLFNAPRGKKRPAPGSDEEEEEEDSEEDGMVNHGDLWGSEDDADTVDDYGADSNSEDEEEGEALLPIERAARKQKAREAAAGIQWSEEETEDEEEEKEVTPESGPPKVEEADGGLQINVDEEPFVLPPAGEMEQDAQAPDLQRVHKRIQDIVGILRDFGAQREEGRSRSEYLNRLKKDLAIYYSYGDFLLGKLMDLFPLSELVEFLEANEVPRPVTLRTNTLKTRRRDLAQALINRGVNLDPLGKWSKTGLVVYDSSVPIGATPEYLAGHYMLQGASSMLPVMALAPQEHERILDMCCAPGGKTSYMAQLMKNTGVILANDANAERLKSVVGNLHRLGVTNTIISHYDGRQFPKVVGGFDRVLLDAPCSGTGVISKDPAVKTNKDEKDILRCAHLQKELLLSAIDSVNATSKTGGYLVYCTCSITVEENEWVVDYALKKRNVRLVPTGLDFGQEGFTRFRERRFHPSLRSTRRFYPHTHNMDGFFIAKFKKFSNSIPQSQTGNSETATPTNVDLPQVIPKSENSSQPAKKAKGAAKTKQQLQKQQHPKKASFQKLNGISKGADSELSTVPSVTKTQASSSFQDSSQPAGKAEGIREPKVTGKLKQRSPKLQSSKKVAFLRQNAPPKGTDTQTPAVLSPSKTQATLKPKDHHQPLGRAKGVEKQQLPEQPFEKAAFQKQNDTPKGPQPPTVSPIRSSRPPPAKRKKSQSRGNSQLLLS
Sequence of UniProt Q00013 (Q00013 whole entry, looked up): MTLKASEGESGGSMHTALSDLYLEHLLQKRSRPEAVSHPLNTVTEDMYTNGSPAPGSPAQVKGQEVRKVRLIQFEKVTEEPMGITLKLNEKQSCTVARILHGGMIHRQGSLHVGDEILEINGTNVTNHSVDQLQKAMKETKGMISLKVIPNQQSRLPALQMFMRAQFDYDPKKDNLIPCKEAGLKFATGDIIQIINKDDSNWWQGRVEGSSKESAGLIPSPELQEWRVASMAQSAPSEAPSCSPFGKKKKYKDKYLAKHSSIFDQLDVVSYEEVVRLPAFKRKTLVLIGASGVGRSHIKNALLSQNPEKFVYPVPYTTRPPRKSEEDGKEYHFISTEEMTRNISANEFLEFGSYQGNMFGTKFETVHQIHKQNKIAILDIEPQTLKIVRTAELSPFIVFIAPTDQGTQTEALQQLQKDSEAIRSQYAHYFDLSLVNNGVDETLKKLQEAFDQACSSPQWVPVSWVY
Sequence of UniProt Q92621 (Q92621 whole entry, looked up): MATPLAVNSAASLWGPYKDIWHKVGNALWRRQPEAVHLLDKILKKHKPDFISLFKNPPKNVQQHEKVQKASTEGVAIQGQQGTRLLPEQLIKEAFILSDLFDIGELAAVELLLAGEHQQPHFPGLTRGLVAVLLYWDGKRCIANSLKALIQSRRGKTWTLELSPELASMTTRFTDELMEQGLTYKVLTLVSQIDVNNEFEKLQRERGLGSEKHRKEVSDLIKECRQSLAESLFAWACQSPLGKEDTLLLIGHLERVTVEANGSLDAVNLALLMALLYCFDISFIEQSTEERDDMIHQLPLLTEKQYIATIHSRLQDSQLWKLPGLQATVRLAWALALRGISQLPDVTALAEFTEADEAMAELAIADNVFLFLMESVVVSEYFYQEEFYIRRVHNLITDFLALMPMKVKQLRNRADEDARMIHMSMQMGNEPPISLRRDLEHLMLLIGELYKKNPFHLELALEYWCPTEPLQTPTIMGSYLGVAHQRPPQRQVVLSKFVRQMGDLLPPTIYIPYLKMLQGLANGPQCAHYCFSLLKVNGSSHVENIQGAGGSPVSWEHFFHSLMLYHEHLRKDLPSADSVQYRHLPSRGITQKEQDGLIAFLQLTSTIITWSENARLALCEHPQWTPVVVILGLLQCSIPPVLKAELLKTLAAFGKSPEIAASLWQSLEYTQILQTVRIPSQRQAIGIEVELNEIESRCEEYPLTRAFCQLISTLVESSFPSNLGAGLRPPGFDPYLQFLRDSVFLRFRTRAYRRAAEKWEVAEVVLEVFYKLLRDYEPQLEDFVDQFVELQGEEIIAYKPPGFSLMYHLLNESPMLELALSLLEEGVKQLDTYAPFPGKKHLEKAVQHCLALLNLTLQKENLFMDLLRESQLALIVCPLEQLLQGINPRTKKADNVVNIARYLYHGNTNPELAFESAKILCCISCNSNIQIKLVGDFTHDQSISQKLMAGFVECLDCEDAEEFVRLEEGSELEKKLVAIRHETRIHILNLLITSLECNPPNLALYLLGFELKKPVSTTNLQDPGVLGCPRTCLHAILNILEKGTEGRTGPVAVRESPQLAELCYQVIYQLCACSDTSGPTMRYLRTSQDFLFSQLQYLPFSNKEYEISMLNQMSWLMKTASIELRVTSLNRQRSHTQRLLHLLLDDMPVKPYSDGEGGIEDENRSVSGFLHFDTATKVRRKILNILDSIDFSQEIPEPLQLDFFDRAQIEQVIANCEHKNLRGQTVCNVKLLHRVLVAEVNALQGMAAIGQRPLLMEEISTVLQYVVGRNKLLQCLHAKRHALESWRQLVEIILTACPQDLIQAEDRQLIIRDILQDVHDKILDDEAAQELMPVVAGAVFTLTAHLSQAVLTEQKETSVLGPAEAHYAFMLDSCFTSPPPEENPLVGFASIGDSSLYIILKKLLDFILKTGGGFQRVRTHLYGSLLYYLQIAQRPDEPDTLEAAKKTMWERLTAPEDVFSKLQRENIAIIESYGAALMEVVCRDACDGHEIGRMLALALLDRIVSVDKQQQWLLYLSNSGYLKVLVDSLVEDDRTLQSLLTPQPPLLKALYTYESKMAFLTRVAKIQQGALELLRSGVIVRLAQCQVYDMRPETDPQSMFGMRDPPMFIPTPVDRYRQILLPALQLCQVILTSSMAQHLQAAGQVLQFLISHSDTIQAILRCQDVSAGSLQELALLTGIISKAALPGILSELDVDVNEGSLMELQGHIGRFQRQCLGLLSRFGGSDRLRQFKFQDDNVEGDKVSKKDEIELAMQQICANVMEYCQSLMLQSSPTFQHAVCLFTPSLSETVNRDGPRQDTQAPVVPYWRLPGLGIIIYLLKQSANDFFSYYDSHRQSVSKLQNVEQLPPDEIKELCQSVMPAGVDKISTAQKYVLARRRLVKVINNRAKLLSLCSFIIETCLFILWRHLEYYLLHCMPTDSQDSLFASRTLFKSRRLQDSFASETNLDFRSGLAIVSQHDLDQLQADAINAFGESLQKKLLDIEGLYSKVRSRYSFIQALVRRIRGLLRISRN
Sequence of UniProt O60361 (O60361 whole entry, looked up): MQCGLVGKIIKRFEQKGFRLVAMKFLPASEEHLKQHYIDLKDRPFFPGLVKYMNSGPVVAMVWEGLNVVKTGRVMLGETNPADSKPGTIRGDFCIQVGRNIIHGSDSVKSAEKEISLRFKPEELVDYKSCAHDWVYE
Sequence of UniProt Q12986 (Q12986 whole entry, looked up): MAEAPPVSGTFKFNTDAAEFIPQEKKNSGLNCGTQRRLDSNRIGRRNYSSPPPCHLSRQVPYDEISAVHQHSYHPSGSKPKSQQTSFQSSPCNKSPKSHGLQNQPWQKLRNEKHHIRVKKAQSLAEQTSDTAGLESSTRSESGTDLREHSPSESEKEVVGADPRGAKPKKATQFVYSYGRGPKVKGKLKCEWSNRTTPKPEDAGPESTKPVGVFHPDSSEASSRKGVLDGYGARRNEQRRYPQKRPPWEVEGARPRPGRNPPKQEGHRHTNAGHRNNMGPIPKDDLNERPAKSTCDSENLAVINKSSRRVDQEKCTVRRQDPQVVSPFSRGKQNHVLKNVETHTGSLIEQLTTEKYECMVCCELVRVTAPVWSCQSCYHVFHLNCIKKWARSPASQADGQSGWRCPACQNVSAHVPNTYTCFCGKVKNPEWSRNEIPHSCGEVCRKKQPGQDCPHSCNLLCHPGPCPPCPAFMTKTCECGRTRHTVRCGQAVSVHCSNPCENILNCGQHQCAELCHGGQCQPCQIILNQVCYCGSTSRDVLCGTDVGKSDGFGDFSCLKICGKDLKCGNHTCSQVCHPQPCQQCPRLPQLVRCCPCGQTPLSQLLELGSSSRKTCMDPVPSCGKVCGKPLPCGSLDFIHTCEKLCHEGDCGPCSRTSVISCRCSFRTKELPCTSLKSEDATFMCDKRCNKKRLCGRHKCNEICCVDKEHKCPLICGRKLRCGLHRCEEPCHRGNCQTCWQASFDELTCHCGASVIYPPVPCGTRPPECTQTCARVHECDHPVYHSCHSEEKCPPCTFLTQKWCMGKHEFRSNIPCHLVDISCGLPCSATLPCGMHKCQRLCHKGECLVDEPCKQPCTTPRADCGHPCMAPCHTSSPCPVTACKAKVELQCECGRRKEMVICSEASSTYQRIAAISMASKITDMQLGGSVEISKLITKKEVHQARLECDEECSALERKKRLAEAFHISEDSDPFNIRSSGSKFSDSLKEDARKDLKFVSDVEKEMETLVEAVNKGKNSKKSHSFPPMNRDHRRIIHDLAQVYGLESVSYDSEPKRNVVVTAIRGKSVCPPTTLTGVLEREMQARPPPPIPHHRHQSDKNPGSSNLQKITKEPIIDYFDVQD

| Target | log2 fold change [1] | log2 fold change [2] | log2 fold change [3] | log2 fold change [4] | log2 fold change [5] | log2 fold change [6] | log2 fold change [7] | log2 fold change [8] | log2 fold change [9] | log2 fold change [10] | log2 fold change [11] | log2 fold change [12] | log2 fold change [13] | log2 fold change [14] | log2 fold change [15] | log2 fold change [16] | log2 fold change [17] | log2 fold change [18] | log2 fold change [19] | log2 fold change [20] |
| --- | --- | --- | --- | --- | --- | --- | --- | --- | --- | --- | --- | --- | --- | --- | --- | --- | --- | --- | --- | --- |
| NFATC2 (UniProt Q13469) | -0.049 | 0.147 | -0.002 | 0.012 | 0.04 | -0.132 | 0.053 | -0.109 | -0.201 | 0.007 | -0.075 | -0.008 | -0.635 (active) | -0.001 | 0.011 | -0.055 | 0.099 | 0.102 | 0.013 | -0.033 |
| MRPS24 (UniProt Q96EL2) | -0.175 | 0.022 | -0.032 | 0.062 | 0.016 | -0.02 | 0.01 | 0.039 | 0.071 | -0.1 | -0.048 | 0.009 | -0.071 | -0.086 | -0.094 | -0.159 | 0.051 | 0.002 | -0.031 | -0.227 |
| NME2P1 (UniProt O60361) | 0.147 | 0.012 | 0.147 | 0.03 | 0.04 | 0.137 | -0.163 | 0.026 | 0.076 | 0.078 | -0.019 | -0.18 | -0.033 | 0.032 | -0.024 | -0.072 | -0.135 | 0.037 | 0.149 | 0.031 |
| NCOA7 (UniProt Q8NI08) | -0.027 | 0.063 | -0.047 | 0.004 | 0.07 | -0.048 | 0.014 | 0.011 | 0.024 | 0.045 | 0.017 | -0.056 | -0.075 | 0.052 | -0.005 | -0.088 | 0.072 | 0.019 | -0.033 | -0.009 |
| MPP1 (UniProt Q00013) | 0.083 | 0.098 | 0.027 | 0.016 | 0.004 | -0.001 | 0.012 | 0.033 | -0.048 | -0.019 | -0.073 | -0.047 | -0.071 | 0.075 | -0.087 | -0.147 | 0.023 | 0.011 | -0.023 | 0.029 |
| NFATC2IP (UniProt Q8NCF5) | -0.051 | 0.131 | -0.034 | 0.014 | 0.018 | 0.085 | -0.029 | -0.014 | -0.117 | 0.061 | -0.014 | -0.036 | -0.051 | -0.003 | -0.224 | -0.161 | -0.006 | -0.032 | 0.069 | -0.022 |
| OTUD6B (UniProt Q8N6M0) | 0.053 | 0.117 | -0.103 | 0.019 | 0.142 | 0.032 | -0.001 | 0.051 | -0.014 | -0.055 | -0.046 | -0.017 | -0.02 | 0.036 | -0.049 | -0.269 (active) | 0.029 | 0.053 | 0.078 | -0.015 |
| MON2 isoform 5 (UniProt Q7Z3U7) | 0.034 | 0.034 | 0.072 | -0.019 | 0.016 | 0.015 | 0.015 | 0.007 | -0.019 | 0.004 | 0.013 | -0.036 | -0.005 | 0.097 | -0.076 | -0.088 | 0.004 | 0.048 | -0.022 | 0.055 |
| NUP205 (UniProt Q92621) | 0.047 | 0.131 | -0.1 | -0.031 | 0.068 | 0 | 0.016 | -0.146 | -0.063 | -0.017 | -0.035 | -0.038 | -0.1 | -0.027 | 0.032 | -0.167 | -0.058 | 0 | -0.005 | 0.018 |
| MORF4L2 (UniProt Q15014) | -0.114 | -0.056 | -0.181 | 0.02 | -0.03 | 0.002 | -0.108 | -0.039 | -0.108 | -0.051 | -0.116 | 0.04 | 0.047 | -0.01 | 0.039 | 0.052 | 0.271 | 0.092 | 0.028 | 0.005 |
| MTOR (UniProt P42345) | 0.015 | 0.041 | 0.021 | -0.011 | 0.036 | 0.047 | 0.034 | -0.004 | 0.065 | -0.03 | -0.029 | -0.03 | 0.183 | 0.011 | -0.084 | -0.288 (active) | -0.002 | 0.046 | -0.044 | 0.014 |
| MRPS22 (UniProt P82650) | -0.052 | 0.026 | -0.021 | 0.16 | -0.082 | 0 | 0.026 | 0.068 | -0.028 | -0.101 | -0.027 | 0.051 | -0.02 | 0.017 | -0.102 | -0.11 | 0.04 | 0.007 | -0.013 | -0.175 |
| NFX1 (UniProt Q12986) | 0.065 | -0.024 | -0.26 | 0.058 | 0.042 | -0.069 | -0.039 | -0.107 | 0.014 | 0.048 | -0.028 | 0.083 | -0.002 | 0.178 | 0.099 | -0.051 | 0.227 | 0.182 | 0.011 | -0.043 |
| MUL1 (UniProt Q969V5) | 0.015 | 0.038 | 0.073 | -0.004 | 0.026 | 0.069 | 0.095 | 0.034 | -0.025 | 0.005 | 0.009 | 0.009 | -0.113 | -0.008 | -0.068 | -0.004 | 0.027 | 0.021 | -0.016 | -0.01 |
| NOP2 isoform 4 (UniProt P46087) | -0.17 | -0.261 | -0.349 | -0.064 | -0.045 | 0.272 | -0.255 | 0.078 | 0.023 | 0.006 | -0.111 | -0.278 | 0.308 | 0.205 | 0.163 | 0.241 | 0.194 | 0.325 | -0.062 | -0.474 |
| MRPS15 (UniProt P82914) | -0.061 | -0.201 | -0.119 | 0.089 | 0.069 | 0.064 | 0.021 | 0.106 | -0.045 | -0.108 | -0.062 | -0.022 | -0.024 | 0.014 | -0.12 | -0.041 | 0.004 | 0.041 | -0.01 | -0.2 |
